# Experimental data as given in PubChem BioAssay AID1345082 (National Center for Advancing Translational Sciences (NCATS), 2018).
# In all, about 94,000 compounds went through this assay and about 4,000 (4.3%) were called active. Another 29% or so got no clear call; they are omitted. Calls follow the shape of the dose curve; as a rule, active = well fitted inhibition curve with a large enough effect; inconclusive = small, poorly fitted or top-dose-only effect; inactive = no such curve, though single readings can be large or run the other way. The full list was thinned out, with actives kept by preference.
# Test: Cytotoxic Profiling in NIH 3T3 Cell Line of Diverse Libraries Using Quantitative High-Throughput Screening; also: nearly all actives have a fitted effect of over 55% in size
# Conditions: NIH 3T3 viability, CellTiter-Glo ATP luminescence, 48-72 h; series mostly up to 96.7 µM; activity change, negative = cytotoxicity: at the top concentration
# How it was run: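 Cytotoxicity was measured by CellTiter-Glo ATP luminescence after 48 or 72 h compound exposure at 37 °C. Mouse NIH 3T3 fibroblasts were seeded at 400 cells/well and dosed by 23 nL pin transfer.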
# % is scaled to controls: 0 for no effect and ±100 for the full control effect; potency is read from the fitted curve at half-maximal effect.
SMILES,"activity change, negative = cytotoxicity",Potency,outcome
Cc1nc(N2CCC(NCCNc3ccncc3C)CC2)c2ccsc2n1,–,44.7 µM (active),–
CC(=O)N1CCN(c2cc(-c3noc([C@@H]4CCCN4C4CCC4)n3)ccn2)CC1,-7.66% [at 138 µM] (inactive),–,–
O=C(O)C[C@@H]1CCN(C(=O)C(=O)O)C[C@@H]1CC1=NCCc2cc(F)ccc21,-4.26% [at 174 µM] (inactive),–,–
Cc1ccccc1S(=O)(=O)N1CCC2(CC1)CC(OCC1CC1)CCO2 (stereo not drawn),-19.2% (inactive),–,–
Cc1ccc(CN2CCC3(Cc4ccccc4CNC3=O)C2)cc1 (stereo not drawn),-26.8% (inactive),–,–
O=C(NCCC1COc2ccccc2O1)c1ccc(N2CCCOCC2)nc1 (stereo not drawn),-4.44% (inactive),–,–
COc1ccc(N2CCN(C3CCCN(CC(=O)N(C)C(C)C)C3)CC2)cc1 (stereo not drawn),-1.05% (inactive),–,–
COc1ccc(S(=O)(=O)N2CCCC(Cn3cnc4cccnc43)C2)cc1 (stereo not drawn),-22.5% (inactive),–,–
O=C(c1cn2cc(Cl)ccc2n1)N1CCc2nc(-c3ccccc3)[nH]c2C1,-40.3% (inactive),–,–
CC(=O)NC1(C)CCN(Cc2cccc(-c3ccc(C(=O)c4ccccc4)cc3)c2)C1 (stereo not drawn),–,35.5 µM (active),–
CCCCn1ccnc1C1CCCN(C(=O)c2ccccc2-c2ncn[nH]2)C1 (stereo not drawn),-4.3% (inactive),–,–
COc1ccc(CCC(=O)N2CCCC3(CC2)CN(C)C(=O)O3)cc1OC (stereo not drawn),-0.528% (inactive),–,–
O=C(CCc1conc1-c1ccccc1F)NCc1cccc(Cl)c1,-26.3% (inactive),–,–
N[C@H]1CCN2C(=O)c3cc(-c4ccc(F)cc4F)ccc3NC(=O)[C@H]12,–,112 µM (active),–
O=C(NCc1ccc(F)cc1)C1CCN(c2nccc(Nc3ccccc3F)n2)CC1,–,44.7 µM (active),–
CCn1nccc1C(=O)N1CCCCCC1c1nc(C2CC2)no1 (stereo not drawn),-20.5% (inactive),–,–
CS(=O)(=O)c1ccc(CN2CCOC(c3cccnc3)C2)cc1 (stereo not drawn),1.91% (inactive),–,–
Cc1cccc(-c2noc([C@@H]3Cc4nc[nH]c4CN3C(=O)CCC(=O)O)n2)c1,-4.77% [at 174 µM] (inactive),–,–
O=C(NCc1nnc2n1C(C(=O)NC1CC1)CC2)c1ccncc1 (stereo not drawn),-3.99% (inactive),–,–
CC(C)CN1C(=O)COC[C@@H]1[C@H](O)c1ccc(NC(=O)Cc2ccccc2)cc1,-11.9% [at 138 µM] (inactive),–,–
COc1cc(NC(=O)c2cc3c(N4CCSCC4)nc(C)cn3n2)cc(OC)c1,-19.2% (inactive),–,–
Cc1nc(N2CCC(NC(=O)C(C)Oc3ccccc3)CC2)cc(C(F)(F)F)n1 (stereo not drawn),-44.5% (inactive),–,–
CC(C)NC(=O)C1CCC(=O)N1C1CCN(C(=O)c2ccc3c(c2)OCO3)CC1 (stereo not drawn),-12.1% (inactive),–,–
O=C(NCC1CN(Cc2ccccc2)CC12CN(c1ccccc1)C2)Nc1ccccc1 (stereo not drawn),–,39.8 µM (active),–
O=C(c1ccccn1)N1CCn2c(nnc2C2CCCNC2)C1 (stereo not drawn),4.23% [at 138 µM] (inactive),–,–

SMILES,"activity change, negative = cytotoxicity",Potency,outcome
O=C(c1c[nH]c2ccccc12)N1CCC2(COc3ccncc3S(=O)(=O)N2)C1 (stereo not drawn),-4.03% (inactive),–,–
CC(=O)N1CCC(N2CCC[C@H]2c2nc(-c3ccc(-c4cncnc4)nc3)no2)CC1,-21.4% [at 138 µM] (inactive),–,–
O=C(CN1C(=O)NC2(CCCCC2)C1=O)Nc1cccc(Br)c1,-14.9% (inactive),–,–
CSCCNC(=O)c1cc(-c2ccc(Cl)nc2)nc2c1cnn2C,-28.8% (inactive),–,–
CCOc1ccc(NC(=O)Cn2c(N3CCOCC3)nc(COC)cc2=O)cc1,–,–,inactive
COc1ncccc1-c1cc(-c2cn[nH]c2)c2cncn2c1,–,70.8 µM (active),–
COCCN1CCCN(C(=O)c2ccccc2Cl)c2ccccc21,-14.2% (inactive),–,–
O=C(NCC1CC1)c1nc2c(o1)CCN(CCc1ccccc1)CC2,-20.5% [at 138 µM] (inactive),–,–
Cc1ccc(-c2cccc(CN3CCCC(NC(=O)c4ccc(C(F)(F)F)cc4)C3)c2)cc1Cl (stereo not drawn),-4.84% (inactive),–,–
COc1ccccc1C(=O)N1CCCN(c2ccc3nnc(C)n3n2)CC1,0.238% (inactive),–,–
CC(=O)N1Cc2ccccc2CC2(CCN(Cc3cccnc3)CC2)C1,3.26% (inactive),–,–
COc1ccc(CNC(=O)CC[C@@H]2CNC(=O)[C@@H]3C[C@H](NC(=O)NC(C)C)CN23)cc1,–,–,inactive [at 174 µM]
O=C(CC1CC1)N1C[C@H]2OC(=O)N(CCc3cccc(Cl)c3)[C@H]2C1,-8.22% (inactive),–,–
COC1CN(c2cccc(F)c2)C12CCN(C1CCOCC1)CC2 (stereo not drawn),-18% (inactive),–,–
CC(C)c1ccc([S+](=O)([O-])N2CCN(c3cccc(CN(C)[S+](C)(=O)[O-])c3F)CC2)cc1,–,35.5 µM (active),–
CCn1ncc(N2CCCC(CC(=O)NCc3cccnc3)C2)cc1=O (stereo not drawn),4.64% (inactive),–,–
COc1cccc(S(=O)(=O)N2CCC3(CC2)CC2C(=O)NCCN2C3)c1 (stereo not drawn),-20.6% (inactive),–,–
COCC(=O)N(C1CCOCC1)C1CCN(S(=O)(=O)c2ccccc2)CC1,-10.5% (inactive),–,–
CCc1nc(N(C)Cc2nccn2Cc2ccccc2)c2cnn(C)c2n1,-36.8% (inactive),–,–
O=C1Nc2ccc(-c3ccsc3)cc2C(=O)N2CC[C@H](NS(=O)(=O)c3cccs3)[C@@H]12,-25.8% (inactive),–,–
Cc1ccc(F)cc1S(=O)(=O)N1CCC(OC2CCN(Cc3ccccc3)CC2)CC1,–,35.5 µM (active),–
COc1cccc(-c2ccc(C(=O)N3CCC(NC(=O)Cc4ccc(F)cc4)CC3)cc2)c1,–,39.8 µM (active),–
CC(C)C(=O)N1CCC2(CC1)OC(=O)N(Cc1ccccc1F)C2(C)c1ccccc1 (stereo not drawn),–,44.7 µM (active),–
O=C(Cc1ccccc1)Nc1ccc([C@@H](O)[C@H]2COCC(=O)N2)cc1,2.9% [at 138 µM] (inactive),–,–
O=C(Cc1ccccc1)NC1CCCc2c1[nH]c1c(Cl)cccc21 (stereo not drawn),–,35.5 µM (active),–

SMILES,"activity change, negative = cytotoxicity",Potency,outcome
Cc1nn(-c2ccc(C(C)C)cc2)c(C)c1[C@@H]1C=C[C@@H](NC(=O)Nc2ccccc2)C1,–,50.1 µM (active),–
O=C1CC(c2ccccc2)N(C(=O)CNC(=O)C2CCC2)CCCCCN1 (stereo not drawn),-5.49% (inactive),–,–
COCCNC(=O)c1nc(-c2cc(Cl)cc(Cl)c2)c2ccccn12,-29.4% (inactive),–,–
O=C(C1CCCCN1Cc1ccc(-c2cccs2)cc1)N1CCOCC1 (stereo not drawn),0.343% (inactive),–,–
CCCOC(=O)N1CCCC(c2nccn2CCCN(C)C)C1 (stereo not drawn),0.743% (inactive),–,–
N#Cc1cccc(CN2CCc3nc(N4CCc5ccccc5C4)[nH]c(=O)c3CC2)c1,-0.249% (inactive),–,–
Cc1nc(N2CCC(C(=O)NCc3ccc(C(C)C)cc3)CC2)cc(C(F)(F)F)n1,–,25.1 µM (active),–
O=c1n(CCN2CCN([S+](=O)([O-])c3cccs3)CC2)nc2n1CCCC2,-21.4% (inactive),–,–
CN(C)C(=O)c1nc(-c2ccc(Cl)cc2Cl)c2cnccn12,–,–,inactive
COc1ccc(CNC(=O)c2noc(-c3ccc(F)cc3)n2)cc1,-16.3% (inactive),–,–
COc1ccc(C(=O)N2CCC(C(=O)N3CCC(N4CCOCC4=O)CC3)CC2)cc1,-10.2% (inactive),–,–
Cc1ccc2c(c1)nc1n2[C@@H](CNC(=O)c2ccccc2)COC1,-7.85% [at 138 µM] (inactive),–,–
CCNC(=O)N[C@H]1CC[C@]2(C)CC[C@@H]([C@H](C)C(=O)NCc3ccco3)[C@H](O)[C@H]2[C@@H]1C,–,–,inactive
CNC(=O)c1cc(C)nc2onc(C3CCN(C(=O)C4CCCCC4)C3)c12 (stereo not drawn),-26.6% (inactive),–,–
C=CCN(C)C(=O)[C@@H](C)C1CC[C@@]2(C)Cc3sc(Nc4c(Cl)cccc4Cl)nc3[C@@H](C)[C@@H]2[C@H]1O (stereo partly drawn),–,44.7 µM (active),–
CCN1c2cc(C(=O)NCc3cccc(F)c3)ccc2C(=O)N2CCCCCC21 (stereo not drawn),-29.3% (inactive),–,–
CCC(CC)C(=O)N[C@H]1C[C@@H](Cc2cc(COc3ccccc3)on2)C1(C)C,–,70.8 µM (active),–
CCNC(=O)O[C@@H]1CO[C@H]2[C@@H]1OC[C@@H]2NC(=S)Nc1cccc2ccccc12,–,79.4 µM (active),–
O=C(C1CCC1)N1CCC(C(=O)N2CCCC2c2ccco2)CC1 (stereo not drawn),1.21% (inactive),–,–
COc1ccccc1C(=O)N1CCC2(CC1)C(=O)Nc1ccccc12,-2.43% (inactive),–,–
O=C(NC[C@H]1COCc2nc3cc(C(F)(F)F)ccc3n21)c1cnccn1,-12.6% [at 138 µM] (inactive),–,–
COCCNC(=O)C(C)[C@@H]1CC[C@@]2(C)CC[C@H](NC(=O)c3ccccc3)[C@@H](C)[C@@H]2[C@H]1O (stereo partly drawn),-1.63% [at 138 µM] (inactive),–,–
COc1ccc(-c2noc(-c3nnn4c3COC(c3ccc(Cl)cc3)C4)n2)c(OC)c1 (stereo not drawn),-10% (inactive),–,–
COc1ccc(-c2[nH]nc3ncc(C(=O)Nc4ccccc4)nc23)c(C)c1,–,28.2 µM (active),–
Cc1nn(-c2ccccc2)c2c1C(C(C)C)N(C1CN(C(=O)c3ccc(Cl)nc3)C1)C2=O (stereo not drawn),2.41% (inactive),–,–

SMILES,"activity change, negative = cytotoxicity",Potency,outcome
Cc1nc2cnccn2c1C(=O)NC1CCCC1,-26.7% [at 138 µM] (inactive),–,–
COc1ccccc1-c1cnc(NC(=O)c2ccc(Cl)cc2)c2c1CCO2,–,79.4 µM (active),–
Cc1cnc(CC2CCN(S(=O)(=O)c3ccc(C#N)cc3)C2)n1Cc1ccccc1 (stereo not drawn),-19.8% (inactive),–,–
O=C(Cc1cccnc1)N1CCCC(c2nc(CCOCC3CCCC3)no2)C1 (stereo not drawn),-8.29% (inactive),–,–
CCOCCOC1CCN(C(=O)NCc2ccc(F)cc2)CC1,-4.23% (inactive),–,–
Cc1ccc(CN2CCC(C3CCN(S(C)(=O)=O)CC3)C2)nc1 (stereo not drawn),–,–,inactive
COc1ccccc1-c1cc(-c2cn[nH]c2)c2cncn2c1,–,50.1 µM (active),–
O=C(NCc1cccnc1)C1CCC(=O)N1C1CCNCC1 (stereo not drawn),-3.85% (inactive),–,–
O=C(c1cccn1C1CC1)N1C[C@H](CO)C[C@H](CN2CCCC2)C1,-2.77% (inactive),–,–
Cc1ncccc1C(=O)N1CC2CC(C1)[C@H]1CCCC(=O)N1C2 (stereo partly drawn),-0.593% (inactive),–,–
Cc1oc(-c2cccs2)nc1CN1CCOC(Cc2ccccc2)C1 (stereo not drawn),-23.1% (inactive),–,–
OC[C@@H]1O[C@H](CNC2CCOCC2)[C@H](N2CCCC2)[C@@H]1O,–,–,inactive [at 138 µM]
O=C(N1CCN(c2cc(-c3ccc(Cl)cc3)[nH]n2)CC1)C1(c2ccccc2)CC1,–,35.5 µM (active),–
Cc1ccc2c(c1)C(C[C@H]1CN(C(=O)NC(C)C)CC[C@H]1CC(=O)O)=NCC2,1.35% [at 174 µM] (inactive),–,–
O=C1Nc2ccc(-c3ccccc3F)cc2C(=O)N2CCN(C(=O)c3cccs3)C[C@H]12,-25.5% (inactive),–,–
Cc1noc(C)c1[S+](=O)([O-])N1CCC2(CC1)C(=O)NN=C2c1cccnc1,-26.3% (inactive),–,–
CCc1ccc(C(=O)NC2CCN(c3cnn(CC)c(=O)c3)CC2)cc1,-15.7% (inactive),–,–
Cc1ccc(-n2nc3n(c2=O)CCN(C(=O)Cc2ccccn2)C3)cc1,-2.45% (inactive),–,–
O=C(N[C@H]1CCOC[C@H]1C1CCOCC1)c1scc2c1OCCO2,-0.0014% (inactive),–,–
CN(C)C[C@@H]1CN(S(C)(=O)=O)C[C@H]1NC(=O)c1cccc(F)c1,1.85% (inactive),–,–
O=C(c1ccoc1)N1CC(Oc2ccc(-c3nc(-c4ccccc4)no3)cc2)C1,-5.84% (inactive),–,–
COc1ccc(N2CCC(NS(=O)(=O)C3CC3)C2=O)cc1 (stereo not drawn),-15.8% (inactive),–,–
O=C(NC1CCCCC1)N1CCCCCC1c1nc(-c2cccnc2)no1 (stereo not drawn),-26.4% (inactive),–,–
